KCNH2 WT inh: inhibitors of human wildtype KCNH2 potassium channel; Q12809; U2OS, BacMam KCNH2, thallium flux FluxOr; hits give low values; activity change, % at 1.84 µM; 340,000 tested, 0.37% active;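 active means maximum activity change below -70%; inconclusive means maximum activity change between -70% and -50%; inactive means maximum activity change above -50%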
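U2OS cells were transduced with wild-type KCNH2 virus (2.03 x 10^8 / mL) for 4 h at room temperature, then cultured overnight at 37 C. Thallium flux was read with FluxOr dye. Rate constants were normalized to DMSO controls.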
TRHR ag: agonists of human TRH receptor; TRHR cells, calcium flux fluo-8, FDSS agonist mode; activation, % at 2 µM; 360,000 tested, 0.18% active; in the data active means activation above about 30%
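Agonist-mode FDSS calcium read (Ex 480/Em 530, 1 s cycles) in 1536-well TRHR cells with fluo-8 dye, after 10-cycle baseline and 23 nL compound addition; TRH at EC20 (10 nM final) added afterwards for the enhancer phase.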
TRHR enhancer: allosterically enhances the human TRH receptor. P34981. TRHR cells, fluo-8 calcium fluorescence, EC20 TRH enhancement. enhancement, % at 2 µM. 360,000 tested, 0.66% active; in the data active means enhancement above about 30%
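TRHR-expressing cells loaded with fluo-8 calcium dye were read kinetically (ex 480/em 530) during compound addition, then stimulated with an EC20 of TRH (10 nM final). Enhancement of the Gq-mediated intracellular calcium response was scored.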
TRPML1 agonist: activates the human TRPML1 channel | AID 624414 | activation, % (no concentration beside the values) | TRPML1-expressing cells, Ca2+ dye fluorescence, FDSS | Q9GZU1 | 410,000 tested, 0.12% active; in the data active means activation above about 50%; inconclusive means mostly about 30% to 49%
Target sequence (Q9GZU1 whole entry, looked up): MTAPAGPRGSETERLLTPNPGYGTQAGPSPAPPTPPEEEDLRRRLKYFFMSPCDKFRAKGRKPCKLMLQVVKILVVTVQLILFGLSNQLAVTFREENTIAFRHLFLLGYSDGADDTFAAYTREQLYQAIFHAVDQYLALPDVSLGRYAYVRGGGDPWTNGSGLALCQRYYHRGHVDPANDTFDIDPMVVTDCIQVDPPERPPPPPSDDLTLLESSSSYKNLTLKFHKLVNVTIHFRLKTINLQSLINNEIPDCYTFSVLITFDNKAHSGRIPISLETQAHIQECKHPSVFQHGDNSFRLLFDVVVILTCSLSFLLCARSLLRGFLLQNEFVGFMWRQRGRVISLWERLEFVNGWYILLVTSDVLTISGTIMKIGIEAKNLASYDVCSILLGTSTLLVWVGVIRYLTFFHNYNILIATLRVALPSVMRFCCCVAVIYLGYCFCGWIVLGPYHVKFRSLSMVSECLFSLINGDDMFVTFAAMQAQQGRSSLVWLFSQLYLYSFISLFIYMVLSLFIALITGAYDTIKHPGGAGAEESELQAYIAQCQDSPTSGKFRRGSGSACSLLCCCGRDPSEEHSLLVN
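Cells: TRPML1-DL, 1X Tet inducer, ~16 h at 37 degrees C/5% CO2. Dye: ABD Ca8 no-wash + quencher, 45-90 min RT. Read: 10 s baseline, compound add, 110 s agonist phase; 54-4 EC80 (4uM final), 110 s antagonist phase.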
KCNH2 3.1 block: KCNH2 3.1 (human) potassium channel inhibition; 340,000 tested, 0.95% active; activity change, % (tested at about 1.8 µM); U2OS KCNH2 3.1, thallium flux FluxOr; hits give low values;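 active means maximum activity change below -70%; inconclusive means maximum activity change from -70% to -50%; inactive means maximum activity change above -50%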;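 further: thallium influx rate constant from kinetic fluorescence after stimulation buffer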
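Steps: virus added to U2OS suspension (4 h, RT, dark); medium with 10% FBS added, cells plated, 37 C overnight; FluxOr/Red40 loading buffer 45 min RT; stimulation buffer, 2 min kinetic read; rate constant normalized.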
TRPML1 blocker: human mucolipin-1 channel inhibition | TRPML1-inducible cells, Ca2+ dye fluorescence, FDSS; hits give low values; inhibition of EC80 agonist-evoked calcium signal | activity change, negative = inhibition, % (no concentration beside the values) | 390,000 tested, 0.02% active | AID 624415; in the data active means activity change below about -50%; inconclusive means between about -30% and that limit;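 further: stimulus is agonist 54-4 at its EC80 concentration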
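Calcium fluorescence in TRPML1-DL cells induced overnight with Tet: a 110 s read after compound pin addition, then a 110 s antagonist read after challenge with 54-4 at 4 uM final (EC80).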
Numbers stand for hits; - = inactive; ? = inconclusive; . = no result given. The list is not random: actives were taken first. Their share in the collection is about 1.7%.

SMILES | KCNH2 WT inh | TRHR ag | TRHR enhancer | TRPML1 agonist | KCNH2 3.1 block | TRPML1 blocker
CCOc1ccc(Nc2oc(-c3ccc(Cl)cc3)nc2C#N)cc1 | - | - | - | - | - | -
CCNC(=O)NC(=O)CN(C)c1ccccc1 | - | - | 34 | - | - | -
CCCN1CCN(c2ncnc3scc(C4COc5ccccc5O4)c23)CC1 (centres undefined) | - | - | 36 | - | - | -
OCCN1CCN(c2nc(-c3ccccc3)c3cc(Br)ccc3n2)CC1 | - | - | - | - | -71 | -
Cc1ccc2oc(C(=O)N3CCC(O)(c4ccccc4)CC3)c(C)c2c1 | - | - | - | . | - | .
CN(C)S(=O)(=O)Nc1cccc(-c2cn3c(n2)SCC3)c1 | - | - | - | - | -106 | -
CC1(C)Cc2c(cnn2-c2ccc(F)cc2)C(NC(=O)CCN2CCCCO2)C1 (centres undefined) | - | - | 37 | - | - | -
CCCCN(C(=O)COC(=O)CSc1cc(C)c2ccccc2n1)c1c(N)n(CCC)c(=O)[nH]c1=O | - | - | - | - | - | -
O=C(c1cn(-c2ccccc2)nc1-c1cccnc1)N1CCN(S(=O)(=O)c2cccc(F)c2)CC1 | - | - | - | - | - | -
COc1cccc(-n2c(C)cc(/C=C3\C(=N)N4N=C(CC(=O)N5CCOCC5)SC4=NC3=O)c2C)c1 | - | - | - | - | - | -
COc1ccc2nc(NC(=O)CSC3=NCCS3)sc2c1 | - | - | - | - | - | -
CCCCN(C)CCCNC(=O)c1cc(=O)[nH]c2ccc(S(=O)(=O)N3CCCCC3)cc12 | . | - | 53 | - | . | -
CCOC(=O)c1ccc(NC(=S)N(CCN2CCCCCC2)Cc2ccco2)cc1 | - | - | - | - | -90 | -
CCCCC(C(=O)N/N=C/c1ccccn1)C(=O)N/N=C/c1ccccn1 | - | - | 35 | - | - | -
Cc1cnn(-c2cc(N/N=C/c3cccc(F)c3)ncn2)c1 | - | - | 36 | - | - | -
O=C(c1nc(SCc2ccc([N+](=O)[O-])cc2)n2ccccc12)C(F)(F)F | - | - | - | - | -71.1 | -
COc1cccc(NC(=O)c2cccc(N3C(=O)C4CCC(C)CC4C3=O)c2)c1 (centres undefined) | - | - | - | - | - | -
O=C(Nc1cccc(C(=O)O)c1)/C(=C\c1ccccc1)NC(=O)c1ccco1 | - | . | . | - | - | -
CCN(CC)c1nc(C=Cc2ccc(N(C)C)cc2)c2nccnc2n1 | -106.9 | . | . | 63.6 | -99.5 | -
CCn1c(=O)cc(OCC(=O)N(C)c2ccc(OC)cc2)c2ccccc21 | . | - | - | - | . | -
COCCNC(=O)C1(C)CCCN(C(=O)c2ccc(C#N)cc2)C1 (centres undefined) | . | . | . | - | . | .
COCC(C)N1CCC(n2nccc2NC(=O)c2ccccc2Cl)CC1 (centres undefined) | - | . | . | - | - | -
CC/C(=N/NC(=O)c1ccc(Br)cc1)c1ccc(OCCN2CCOCC2)cc1 | - | - | - | - | - | -
Cc1ccc(CN2CCC(c3cc(-c4cccs4)n[nH]3)CC2)cc1 | -71 | - | - | - | -113 | -
O=C(Nc1ccccc1Cl)c1cc(C2CCCN(C(=O)c3ccccc3)C2)on1 (centres undefined) | . | . | . | - | . | .
SMILES | KCNH2 WT inh | TRHR ag | TRHR enhancer | TRPML1 agonist | KCNH2 3.1 block | TRPML1 blocker
O=C(Nc1ccc(Nc2ccccc2)cc1)c1cc([N+](=O)[O-])ccc1Cl | - | - | - | - | - | -
COc1ccc(CCN2C(=O)c3[nH]nc(-c4ccccc4O)c3C2c2ccc(OC)c(OC)c2)cc1 (centres undefined) | . | - | 31 | - | . | -
COc1ccc(C(=O)NCCCN2CCOCC2)cc1OC | - | - | - | - | - | -
COc1c(Cl)cc(C(=O)NCc2ccco2)cc1Cl | - | - | - | - | - | -
Cc1ccccc1C(=O)NC1CCN(CC(=O)N2CCCCC2C)CC1 (centres undefined) | -81 | - | - | - | - | -
CN/N=C(\Cc1nc2ccccc2[nH]1)c1ccc([N+](=O)[O-])cc1 | ? | - | - | - | -75 | -
O=C(O)c1ccc(N/N=C/c2ccc(-c3cccc(Cl)c3)o2)cc1 | - | - | - | . | - | .
CN(C)c1ccc(CNC(=O)CN2CCSc3ccc(S(=O)(=O)N(C)C)cc32)cc1 | . | - | - | - | . | -
CC(C)Cc1nn2c(=O)cc(COC(=O)c3ccccc3NC(=O)c3cccs3)nc2s1 | . | - | - | - | . | -
COc1ccc(/C=N\NC(=O)c2ccc(-c3ccccc3)cc2)c(OC)c1OC | - | - | 30 | - | . | -
O=C(CCCn1c(=S)[nH]c2cc3c(cc2c1=O)OCO3)NCCc1ccc(Cl)cc1 | - | . | . | - | - | -
Nc1ccc2c(c1)[nH]c(=O)c1ccccc12 | - | . | . | - | -196.1 | -
CNC(=O)C(C)NS(=O)(=O)c1ccc(F)cc1 (centres undefined) | -91 | - | - | - | - | -
Cc1ccnc(NS(=O)(=O)c2ccc(N3C(=O)C4CCCCC4C3=O)cc2)n1 (centres undefined) | - | - | 37 | - | - | -
C[C@H]1CN([C@@H](C)CO)C(=O)CCCn2nncc2CO[C@H]1CN(C)C(=O)NC1CCCCC1 | - | . | . | - | - | -
Cc1ccc(N(CC(=O)Nc2cccc(F)c2)S(=O)(=O)c2cccs2)cc1 | . | - | - | - | . | -
O=[N+]([O-])c1cccc(C(O)C23CN4CN(CN(C4)C2)C3)c1 (centres undefined) | - | - | - | - | - | -
O=C(NCCC(=O)N1CCN(c2ccccn2)CC1)c1ccc([N+](=O)[O-])cc1 | - | . | . | - | - | -
O=C(C[n+]1cc(-c2ccc(Cl)cc2)n2c1CCCCC2)c1ccccc1 | - | - | - | - | -130 | -
N/C(=N\OC(=O)C12CC3CC(CC(C3)C1)C2)c1ccncc1 | - | - | - | 61 | - | -
CCOc1ccccc1CN1CCN(Cc2c[nH]c3ccccc23)CC1CCO (centres undefined) | - | - | - | - | - | -
CC(=O)c1cccc(NC(=O)CSc2nc3c(=O)n(C)c(=O)n(C)c3n2C)c1 | . | - | 34 | - | . | -
O=C(Nc1ccc(NC(=O)c2cc3ccccc3o2)cc1)c1ccco1 | - | - | - | - | -75 | -
CC(=O)NCC1CCCN(C(=O)c2oc3c(F)cccc3c2C)C1 (centres undefined) | - | - | - | - | -126 | -
COc1ccc2[nH]c3c(c2c1)CCN1C(=O)C(CC(=O)NCCN2CCOCC2)C[C@H](C(=O)N2CCOCC2)[C@@]31C (some centres undefined) | - | . | . | - | - | -
